{
  "source": "the supplement of paper PMC8728848",
  "binders": {"B1": {"name": "Cohesin-mDC-ASGPR (Macaca mulatta) (protein)", "chain": "LDITSHHHHHHDDLDAVRIKVDTVNAKPGDTVRIPVRFSGIPSKGIANCDFVYSYDPNVLEIIEIEPGDIIVDPNPDKSFDTAVYPDRKIIVFLFAEDSGTGAYAITKDGVFATIVAKVKEGAPNGLSVIKFVEVGGFANNDLVEQKTQFFDGGVNVGDTTEPATPTTPVTTPTTTDDLDAASSQNSKFQRDLVTLRTDFSNFTSNTVAEIQALTSQGSSVEEMIASLKAEVEVIKQEQQAVHSEMLLRVQRLMQDLNKLTCQVATLKNNASTERTCCPVNWVEHQDSCYWFSRSGMPWAEAEKHCQLENAHLVVINSREEQNFVQEHLSFAYTWMGLSDREGAWKWVDGTDYETGFQNWKPGQPDDWQGHGLGGGEDCAHFHPDGRWNDDVCQRPYYWVCEAGLTQASQESH"}},
  "assay_in_all_cases": "glycan array binding signal (z-score within array); higher = stronger binding",
  "details_in_all_cases": "glycan notation: IUPAC condensed, linker removed",
  "key": {"[1]": {"biological_target": "Fuc(a1-2)Gal(b1-3)GalNAc(a1-3)[Fuc(a1-2)]Gal(b1-4)Glc", "summary_of_the_method": "(§1)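 Negative Z-scores can be read as non-binding. The Z-score is calculated within each array and then averaged across arrays of one protein sequence at different concentrations or buffers and across linkers. Arrays, 3228 in all, were curated from the Consortium for Functional Glycomics database and kept only where the protein sequence was available.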"}, "[2]": {"biological_target": "Fuc(a1-2)Gal(b1-3)GalNAc(b1-3)Gal", "summary_of_the_method": "as §1"}, "[3]": {"biological_target": "Fuc(a1-2)Gal(b1-3)GlcNAc(b1-2)Man(a1-3)[Fuc(a1-2)Gal(b1-3)GlcNAc(b1-2)Man(a1-6)]Man(b1-4)GlcNAc(b1-4)[Fuc(a1-6)]GlcNAc", "summary_of_the_method": "as §1"}, "[4]": {"biological_target": "Fuc(a1-2)Gal(b1-3)GlcNAc6S", "summary_of_the_method": "as §1"}, "Fuc(a1-2)Gal(b1-4)Glc": {"biological_target": "Fuc(a1-2)Gal(b1-4)Glc", "summary_of_the_method": "as §1"}, "[5]": {"biological_target": "Fuc(a1-2)[Gal(a1-3)]Gal(b1-4)GlcNAc(b1-2)Man", "summary_of_the_method": "as §1"}, "[6]": {"biological_target": "Fuc(a1-2)[GalNAc(a1-3)]Gal(b1-3)GlcNAc(b1-6)GalNAc", "summary_of_the_method": "as §1"}, "[7]": {"biological_target": "Fuc(a1-2)[GalNAc(a1-3)]Gal(b1-4)GlcNAc(b1-6)GalNAc", "summary_of_the_method": "as §1"}, "[8]": {"biological_target": "Fuc(a1-2)[GalNAc(a1-3)]Gal(b1-4)[Fuc(a1-3)]GlcNAc", "summary_of_the_method": "as §1"}, "[9]": {"biological_target": "Fuc(a1-2)[GalNAc(a1-4)]Gal(b1-4)GlcNAc", "summary_of_the_method": "as §1"}, "[10]": {"biological_target": "Fuc(a1-3)[GalNAc(b1-4)]GlcNAc6S", "summary_of_the_method": "as §1"}, "Gal(a1-3)Gal": {"biological_target": "Gal(a1-3)Gal", "summary_of_the_method": "as §1"}, "Gal(a1-4)Gal(b1-4)GlcNAc": {"biological_target": "Gal(a1-4)Gal(b1-4)GlcNAc", "summary_of_the_method": "as §1"}, "Gal(b1-2)Gal": {"biological_target": "Gal(b1-2)Gal", "summary_of_the_method": "as §1"}, "[11]": {"biological_target": "Gal(b1-3)GlcNAc(b1-2)Man(a1-3)[Gal(b1-3)GlcNAc(b1-2)Man(a1-6)]Man(b1-4)GlcNAc(b1-4)[Fuc(a1-6)]GlcNAc", "summary_of_the_method": "as §1"}, "[12]": {"biological_target": "Gal(b1-3)GlcNAc(b1-2)[Gal(b1-3)GlcNAc(b1-6)]Man(a1-6)[Gal(b1-3)GlcNAc(b1-2)Man(a1-3)]Man(b1-4)GlcNAc(b1-4)GlcNAc", "summary_of_the_method": "as §1"}, "[13]": {"biological_target": "Gal(b1-3)GlcNAc(b1-3)Gal(b1-4)[Fuc(a1-3)]GlcNAc(b1-6)[Gal(b1-3)GlcNAc(b1-3)]Gal(b1-4)Glc", "summary_of_the_method": "as §1"}, "[14]": {"biological_target": "Gal(b1-3)[Fuc(a1-4)]GlcNAc(b1-6)GalNAc", "summary_of_the_method": "as §1"}, "[15]": {"biological_target": "Gal(b1-3)[Neu5Ac(a2-6)]GalNAc", "summary_of_the_method": "as §1"}, "[16]": {"biological_target": "Gal(b1-4)GlcNAc(b1-2)[Gal(b1-4)GlcNAc(b1-6)]Man(a1-6)[Gal(b1-4)GlcNAc(b1-2)Man(a1-3)]Man(b1-4)GlcNAc(b1-4)GlcNAc", "summary_of_the_method": "as §1"}, "[17]": {"biological_target": "Gal(b1-4)GlcNAc(b1-2)[Gal(b1-4)GlcNAc(b1-6)]Man(a1-6)[Gal(b1-4)GlcNAc(b1-2)Man(a1-3)]Man(b1-4)GlcNAc(b1-4)[Fuc(a1-6)]GlcNAc", "summary_of_the_method": "as §1"}, "[18]": {"biological_target": "Gal(b1-4)GlcNAc(b1-3)Gal(b1-4)GlcNAc(b1-3)Gal(b1-4)GlcNAc(b1-3)Gal(b1-4)GlcNAc(b1-3)Gal(b1-4)GlcNAc(b1-2)[Gal(b1-4)GlcNAc(b1-3)Gal(b1-4)GlcNAc(b1-3)Gal(b1-4)GlcNAc(b1-3)Gal(b1-4)GlcNAc(b1-3)Gal(b1-4)GlcNAc(b1-6)]Man(a1-6)[Gal(b1-4)GlcNAc(b1-3)Gal(b1-4)GlcNAc(b1-3)Gal(b1-4)GlcNAc(b1-3)Gal(b1-4)GlcNAc(b1-3)Gal(b1-4)GlcNAc(b1-2)Man(a1-3)]Man(b1-4)GlcNAc(b1-4)[Fuc(a1-6)]GlcNAc", "summary_of_the_method": "as §1"}, "Gal4S(b1-4)GlcNAc": {"biological_target": "Gal4S(b1-4)GlcNAc", "summary_of_the_method": "as §1"}, "GalNAc(b1-3)Gal": {"biological_target": "GalNAc(b1-3)Gal", "summary_of_the_method": "as §1"}, "GalNAc(b1-4)GlcNAc": {"biological_target": "GalNAc(b1-4)GlcNAc", "summary_of_the_method": "as §1"}, "GalNAc3S(b1-4)GlcNAc3S": {"biological_target": "GalNAc3S(b1-4)GlcNAc3S", "summary_of_the_method": "as §1"}, "GalNAc6S(b1-4)GlcNAc": {"biological_target": "GalNAc6S(b1-4)GlcNAc", "summary_of_the_method": "as §1"}, "[19]": {"biological_target": "GlcNAc(b1-3)Gal(b1-4)GlcNAc(b1-2)[GlcNAc(b1-3)Gal(b1-4)GlcNAc(b1-6)]Man(a1-6)[GlcNAc(b1-3)Gal(b1-4)GlcNAc(b1-2)Man(a1-3)]Man(b1-4)GlcNAc(b1-4)GlcNAc", "summary_of_the_method": "as §1"}, "[20]": {"biological_target": "GlcNAc(b1-3)Gal(b1-4)GlcNAc(b1-3)Gal(b1-4)GlcNAc(b1-2)Man(a1-3)[GlcNAc(b1-3)Gal(b1-4)GlcNAc(b1-3)Gal(b1-4)GlcNAc(b1-2)Man(a1-6)]Man(b1-4)GlcNAc(b1-4)[Fuc(a1-6)]GlcNAc", "summary_of_the_method": "as §1"}, "[21]": {"biological_target": "GlcNAc(b1-4)[GlcNAc(b1-6)]GalNAc", "summary_of_the_method": "as §1"}},
  "note": "Only a selection was taken, and the strongest signals are over-represented in it overall.",
  "data": [
    {"binder": "B1", "values": [
      {"measurement": "glycan array binding signal (z-score)", "setting": "[1]", "value": -0.406},
      {"measurement": "glycan array binding signal (z-score)", "setting": "[2]", "value": 0.568},
      {"measurement": "glycan array binding signal (z-score)", "setting": "[3]", "value": -0.227},
      {"measurement": "glycan array binding signal (z-score)", "setting": "[4]", "value": 0.873},
      {"measurement": "glycan array binding signal (z-score)", "setting": "Fuc(a1-2)Gal(b1-4)Glc", "value": -0.387},
      {"measurement": "glycan array binding signal (z-score)", "setting": "[5]", "value": -0.34},
      {"measurement": "glycan array binding signal (z-score)", "setting": "[6]", "value": 3.22},
      {"measurement": "glycan array binding signal (z-score)", "setting": "[7]", "value": 3.46},
      {"measurement": "glycan array binding signal (z-score)", "setting": "[8]", "value": 0.425},
      {"measurement": "glycan array binding signal (z-score)", "setting": "[9]", "value": 3.47},
      {"measurement": "glycan array binding signal (z-score)", "setting": "[10]", "value": 3.4},
      {"measurement": "glycan array binding signal (z-score)", "setting": "Gal(a1-3)Gal", "value": -0.427},
      {"measurement": "glycan array binding signal (z-score)", "setting": "Gal(a1-4)Gal(b1-4)GlcNAc", "value": -0.412},
      {"measurement": "glycan array binding signal (z-score)", "setting": "Gal(b1-2)Gal", "value": -0.312},
      {"measurement": "glycan array binding signal (z-score)", "setting": "[11]", "value": -0.402},
      {"measurement": "glycan array binding signal (z-score)", "setting": "[12]", "value": -0.399},
      {"measurement": "glycan array binding signal (z-score)", "setting": "[13]", "value": -0.418},
      {"measurement": "glycan array binding signal (z-score)", "setting": "[14]", "value": 3.02},
      {"measurement": "glycan array binding signal (z-score)", "setting": "[15]", "value": -0.372},
      {"measurement": "glycan array binding signal (z-score)", "setting": "[16]", "value": -0.394},
      {"measurement": "glycan array binding signal (z-score)", "setting": "[17]", "value": -0.418},
      {"measurement": "glycan array binding signal (z-score)", "setting": "[18]", "value": -0.379},
      {"measurement": "glycan array binding signal (z-score)", "setting": "Gal4S(b1-4)GlcNAc", "value": -0.407},
      {"measurement": "glycan array binding signal (z-score)", "setting": "GalNAc(b1-3)Gal", "value": 3.51},
      {"measurement": "glycan array binding signal (z-score)", "setting": "GalNAc(b1-4)GlcNAc", "value": 3.5},
      {"measurement": "glycan array binding signal (z-score)", "setting": "GalNAc3S(b1-4)GlcNAc3S", "value": -0.428},
      {"measurement": "glycan array binding signal (z-score)", "setting": "GalNAc6S(b1-4)GlcNAc", "value": 3.82},
      {"measurement": "glycan array binding signal (z-score)", "setting": "[19]", "value": -0.07},
      {"measurement": "glycan array binding signal (z-score)", "setting": "[20]", "value": -0.329},
      {"measurement": "glycan array binding signal (z-score)", "setting": "[21]", "value": -0.393}
    ]}
  ]
}
